Compound activity: PubChem BioAssay, National Center for Advancing Translational Sciences (NCATS)
Most compounds without a hit are left out; they make up all but 4.7% or so of the library.
HepG2 tox – kills HepG2 cells in TGF-b inhibitor counter-screen. AID 588856. hit rate 0.76% among 410,000. Potency, µM (titrated, usually from 46.1 µM), hits mostly cytotoxic. HepG2 CAGA-GFP viability, ATP luminescence, 18 h
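CellTiter-Glo luminescence gave cytotoxicity after 18 hours at 37 degrees C. The cells were HepG2 CAGA-GFP in 1% FBS DMEM, stimulated with 500 pg/mL TGF-beta after compound addition. %Activity was normalised to no-cell wells (complete cell-killing) and DMSO (no toxicity), and curves were fitted and classified.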
ATXN2 expr inh – ATXN2 expression inhibition; HEK-293 ATXN2-luciferase reporter, luminescence, 24 h; Potency, µM (top dose mostly 57 µM), most hits filed as inhibitors; hit rate 0.72% among 360,000; also: nearly all actives have a fitted effect of over 55% in size
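qHTS (up to 57 uM final) was run with 24 h compound exposure of reporter cells at 37 °C. Each well was multiplexed: SteadyGlo luminescence measured ATXN2-luciferase expression after a fluorogenic Gly-Phe-AFC viability readout (25 uM final).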
ATXN viability – cell viability loss in ATXN counter-screen. S2 cells (HEK-293 line with an ATXN2-luciferase reporter) viability, CellTiter-Fluor protease fluorescence, 24 h. Potency, µM (top dose mostly 56.7 µM), hits mostly cytotoxic. hit rate 0.49% among 400,000. AID 651635; also: nearly all actives have a fitted effect of over 40% in size
D3 ag – D3 dopamine receptor (human) agonism; hit rate 0.58% among 410,000; AID 652048; max activation, %; P35462; D3R DiscoveRx beta-arrestin cells, luminescence, 90 min; in the data active = max activation above about 30%
Target sequence (P35462 whole entry, looked up): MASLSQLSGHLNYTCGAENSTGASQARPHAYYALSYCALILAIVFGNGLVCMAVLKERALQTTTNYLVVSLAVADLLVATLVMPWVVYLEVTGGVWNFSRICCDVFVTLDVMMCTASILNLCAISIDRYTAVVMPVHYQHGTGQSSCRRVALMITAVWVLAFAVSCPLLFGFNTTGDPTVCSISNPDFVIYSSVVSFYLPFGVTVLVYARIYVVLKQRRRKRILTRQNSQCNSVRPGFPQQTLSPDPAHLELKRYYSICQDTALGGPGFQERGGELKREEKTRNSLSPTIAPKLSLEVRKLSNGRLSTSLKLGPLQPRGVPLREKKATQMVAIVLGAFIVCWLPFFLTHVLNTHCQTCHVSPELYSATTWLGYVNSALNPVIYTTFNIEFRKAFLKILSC
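Agonist-mode cell screen: cells plated at 1500/well and incubated overnight at 37 °C, then exposed to library compounds for 90 min at 37 °C. Detection reagent was added for 30–60 min at room temperature, and luminescence was read.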
TGFb inhibitor – inhibitors of TGF-b signaling. HepG2 CAGA-GFP TGF-b/SMAD3 reporter, GFP fluorescence, 18 h; TGF-beta stimulated, 500 pg/mL final. Potency, µM (top dose mostly 46.1 µM), actives largely listed as inhibitors. hit rate 1.2% among 410,000. AID 588855; also: nearly all actives have a fitted effect of over 65% in size
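Using HEPG2 CAGA-GFP reporter cells at 1000 cells/well, we pinned test compounds, stimulated with recombinant TGF-beta (500 pg/mL final) and measured total well GFP after 18 h.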
D3 antag – antagonists of human D3 dopamine receptor. hit rate 2.5% among 360,000. P35462. max response, negative = inhibition, %. D3R cells, DiscoveRx beta-arrestin luminescence, antagonist mode; hits give low values; in the data active = max response below about -50%; inconclusive = no clear call, values can overlap the other calls
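Cells expressing the human receptor were seeded at 1500 cells/well, incubated overnight at 37 degrees C in 5% CO2, then exposed to library compounds with dopamine controls for 90 minutes at 37 degrees C before luminescent detection.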
Large screens that a line does not name were inactive. Unless noted, calls follow the shape of the dose curve; as a rule, active = well fitted curve in the direction sought with a large enough effect; inconclusive = small, poorly fitted or top-dose-only effect, or another doubt; inactive = no such curve, though single readings can be large; an effect the other way counts as inactive or inconclusive.

CC1CCCN(CCCNC(=O)c2cc3c(Cl)nc4ccccc4c3s2)C1 (stereo unspecified)	ATXN2 expr inh inconclusive, ATXN viability inconclusive, D3 antag -64.6
CCc1ccc(Nc2nc3ccccc3c3nnc(C)n23)cc1	none (no result: ATXN2 expr inh, ATXN viability, D3 antag)
COc1nc(-c2ccccc2)cc(-c2ccc(OC)c(OC)c2)n1	D3 ag 98.3
Cc1nc2ccc(N)cc2c(=O)n1Cc1ccc(Cl)cc1	none
Cc1[nH]c2ccccc2c1C(O)CN1CCN(c2cccc(C(F)(F)F)c2)CC1 (stereo unspecified)	ATXN2 expr inh inconclusive, ATXN viability inconclusive, D3 antag -74
O=C(Nc1ccc(N2CCCCC2)cc1)c1ccccn1	ATXN2 expr inh 1.8µM
CC(/C=C/C=C/c1ccccc1)=N/NC(=O)c1ccc2c(c1)OCCO2	HepG2 tox 11µM
CCc1nn(CC(=O)Nc2ccc(C)cc2C)c(=O)c2cc3sccc3n12	none (no result: ATXN2 expr inh, ATXN viability, D3 antag)
Oc1ccccc1C1OCC2(CO1)COC(c1ccccc1O)OC2 (stereo unspecified)	none
COCCCNc1cc(C)nc2ccccc12	none
O=C(c1cc(C2CC2)nc2ccc(Br)cc12)N1N=C(C(F)F)CC1(O)C(F)F (stereo unspecified)	ATXN2 expr inh inconclusive, ATXN viability inconclusive, TGFb inhibitor 7.9µM, D3 antag -62
Cc1cc(C)cc(NC(=O)c2cccc(N3CCCS3(=O)=O)c2)c1	none (no result: D3 antag)
O=C(CSc1nnc2c3ccccc3c3ccccc3c2n1)Nc1ccccc1F	ATXN2 expr inh inconclusive, ATXN viability 14µM
O=C(O)c1cc2cccc([N+](=O)[O-])c2[nH]1	none (no result: ATXN2 expr inh, ATXN viability, D3 ag, D3 antag)
COc1cc(OC)c(/C=C/c2c3ccccc3cc[n+]2C)c(OC)c1	TGFb inhibitor 10µM (no result: ATXN2 expr inh, ATXN viability, D3 ag, D3 antag)
CSc1nnc(CNC(=O)c2cccc3ccccc23)n1-c1ccccc1C	none (no result: HepG2 tox, ATXN2 expr inh, D3 ag, TGFb inhibitor, D3 antag)
COc1cccc(NC(=S)N(CCCN2CCCC(C)C2)Cc2cccs2)c1 (stereo unspecified)	D3 antag -80.2
CCCN1CCN(c2ncnc3sc(C(=O)Nc4ccc(OC(F)(F)F)cc4)c(C)c23)CC1	TGFb inhibitor 22µM (no result: ATXN2 expr inh, ATXN viability, D3 antag)
C1CCC(OCCN2CCN(CCOC3CCCCC3)CC2)CC1	D3 antag -63
CCN1CCN(C(=O)c2ccc3c(=O)n(Cc4ccccc4OC)c(=S)[nH]c3c2)CC1	D3 antag -50
Nc1nonc1/C(=N/O)N1CCN(CCO)CC1	D3 antag -64
COC(=O)c1sccc1S(=O)(=O)N(CC(=O)Nc1ccccc1C)c1ccc(Cl)cc1	TGFb inhibitor inconclusive (no result: D3 antag)
O=C(CCCc1nc2ccccc2s1)Nc1nccs1	ATXN2 expr inh inconclusive
CC(=O)c1ccc(NC(=O)c2cnn3c2NC(=C2CC2)C=C3C(F)F)cc1	none (no result: ATXN2 expr inh, ATXN viability, D3 ag, D3 antag)
C[C@H](N)C(=O)N[C@@H](C)C(=O)NC1[C@H]2CN(c3nc4c(cc3F)c(=O)c(C(=O)O)cn4-c3ccc(F)cc3F)C[C@@H]12 (stereo partly specified)	none (no result: HepG2 tox, D3 ag, TGFb inhibitor, D3 antag)
COc1ccc(C2c3ccc4ccccc4c3Oc3ncn(CCN(C)C)c(=N)c32)cc1 (stereo unspecified)	ATXN viability inconclusive, TGFb inhibitor 15.8µM
Cc1sc2nc3c4ccccc4c(NCc4ccco4)nn3c(=O)c2c1C	none
CCn1cc(C(=O)NCc2ccccc2)c(=O)c2cc(F)c(N3CCN(C(=O)c4ccco4)CC3)cc21	ATXN2 expr inh inconclusive, TGFb inhibitor 20µM
OC1(c2ccc3c(c2)CN(Cc2ccccn2)CCO3)CCN(c2ccccc2F)CC1	none (no result: HepG2 tox, ATXN2 expr inh, D3 ag, TGFb inhibitor, D3 antag)
Cc1ccc(C(=O)NCCc2nnc3n2CCN(Cc2ccc4ccccc4c2)CC3)c(C)c1	none (no result: HepG2 tox, ATXN2 expr inh, D3 ag, TGFb inhibitor, D3 antag)
CCCc1ccc(OCC(O)CN2CCc3ccccc3C2)cc1 (stereo unspecified)	ATXN viability inconclusive, D3 antag -94 (no result: ATXN2 expr inh)
COc1cc(SC)ccc1C(=O)OCC(=O)N1CCN(C(C)=O)CC1	D3 antag -64
CCOCc1cc(CN2CCN(c3cccc(Cl)c3)CC2)c(O)c2ncccc12	TGFb inhibitor 2µM (no result: ATXN2 expr inh, ATXN viability, D3 antag)
c1ccc(Cc2nnc(SCc3nc(-c4cccs4)no3)n2-c2ccccc2)cc1	ATXN viability inconclusive, TGFb inhibitor inconclusive (no result: D3 antag)
CCOC(=O)CCCCCC(=O)Nc1ccc2c(c1)C(=O)N([C@H](C)CO)C[C@@H](C)[C@H](CN(C)S(=O)(=O)c1cn(C)cn1)O2	D3 ag 47
CN(Cc1ccccc1)C(=O)CSc1c2c(nc3ccc(Cl)cc13)CCCC2	HepG2 tox 22µM, TGFb inhibitor inconclusive (no result: ATXN2 expr inh, ATXN viability, D3 antag)
Cc1[nH]c2ccccc2c1/C=N/NC(=S)NCc1ccccc1	ATXN viability inconclusive, TGFb inhibitor 12.6µM (no result: ATXN2 expr inh)
CC(=O)c1c(C)oc2c1C(=O)c1ccccc1C2=O	ATXN2 expr inh inconclusive, ATXN viability inconclusive, TGFb inhibitor 7.9µM
COc1cccc(CN2C(=O)NC(C)(C3CCN(Cc4ccc(C)o4)CC3)C2=O)c1OC (stereo unspecified)	none (no result: HepG2 tox, ATXN2 expr inh, D3 ag, TGFb inhibitor, D3 antag)
CCOc1ccc(NC(=O)CN2C(=O)c3ccccc3Sc3ccc(C(=O)OC)cc32)cc1	none (no result: D3 antag)
Cc1cccc(-n2c(Cc3ccccc3)nnc2SCc2nc(-c3cccs3)no2)c1	ATXN2 expr inh inconclusive, ATXN viability inconclusive, TGFb inhibitor 13µM (no result: D3 antag)
Cn1nnnc1NCc1cccc(Cl)c1	none
Cn1nnnc1Sc1ncnc2scc(-c3cccs3)c12	ATXN2 expr inh 8.9µM, TGFb inhibitor inconclusive (no result: D3 ag, D3 antag)
O=C(NNc1ccc(C(F)(F)F)cc1[N+](=O)[O-])c1ccc(NS(=O)(=O)c2ccc(F)cc2)cc1	TGFb inhibitor inconclusive, D3 antag -73
CN[C@@H]1[C@@H](O)[C@@H](O[C@@H]2[C@@H](O)[C@H](OC3OC(CN)=CCC3N)[C@@H](N)C[C@H]2N)OC[C@]1(C)O (stereo partly specified)	none (no result: HepG2 tox, ATXN2 expr inh, TGFb inhibitor, D3 antag)
N#C/C(=C/c1ccc(C(=O)O)cc1)C(=O)Nc1ccccc1	none
O=C(CSc1ccccc1)Nc1ccc(N2CCN(c3ccccc3)CC2)c(F)c1	none
COC(=O)c1c(-c2cccs2)csc1NC(=O)c1ccc(C(C)C)cc1	none (no result: ATXN2 expr inh, ATXN viability, D3 antag)
O=C1CC(=C(c2ccccc2)c2ccccc2)C(=O)N1CCCN1CCN(c2cccc(Cl)c2)CC1	D3 antag inconclusive
